Records with an inconclusive call do not appear. A number with no mark means an inactive call. Activity calls are given as the source filed them. Unless noted, the call rests on the fitted dose curve.

The nature of experiment [1]: qHTS for Inhibitors of the Functional Ribonucleoprotein Complex (vRNP) of Lassa (LASV) Arenavirus: LASV Primary Screen - GLuc reporter signal (AID 1347082; calls by dose curve; tested in HEK293 reporter line; further: nearly all actives have a fitted effect of over 60% in size; on activity change, negative = inhibition: series mostly up to about 57 µM).
Experiment [2] is described as follows: qHTS for Inhibitors of the Functional Ribonucleoprotein Complex (vRNP) of Lassa (LASV) Arenavirus: Viability assay - alamar blue signal for LASV Primary Screen (AID 1347083; calls by dose curve; tested in HEK293 reporter line; further: nearly all actives have a fitted effect of over 80% in size; on activity change, negative = reduced viability: series mostly up to about 57 µM).
A short description of experiment [3]: qHTS for Inhibitors of the Functional Ribonucleoprotein Complex (vRNP) of Lymphocytic Choriomeningitis Arenaviruses (LCMV): Viability assay - alamar blue signal for LCMV Primary Screen (AID 1347085; calls by dose curve; tested in HEK293 reporter line; further: nearly all actives have a fitted effect of over 80% in size; on activity change, negative = lower viability: series mostly up to about 57 µM). On the technique in general: In qHTS, concentration-response curves come from the screen itself.
For experiment [4], the target named is Nucleoprotein (Lymphocytic choriomeningitis virus (strain Armstrong)) (UniProt P09992). Kind of experiment: qHTS for Inhibitors of the Functional Ribonucleoprotein Complex (vRNP) of Lymphocytic Choriomeningitis Arenaviruses (LCMV): LCMV Primary Screen - GLuc reporter signal (AID 1347086). Further: nearly all actives have a fitted effect of over 70% in size. On activity change, negative = inhibition: series mostly up to about 57 µM.
On the % scale 0 is the no-effect control and ±100 the full control effect; potency means the concentration at half of the fitted maximal effect.

Sequence of Nucleoprotein (Lymphocytic choriomeningitis virus (strain Armstrong)) (P09992 whole entry, looked up): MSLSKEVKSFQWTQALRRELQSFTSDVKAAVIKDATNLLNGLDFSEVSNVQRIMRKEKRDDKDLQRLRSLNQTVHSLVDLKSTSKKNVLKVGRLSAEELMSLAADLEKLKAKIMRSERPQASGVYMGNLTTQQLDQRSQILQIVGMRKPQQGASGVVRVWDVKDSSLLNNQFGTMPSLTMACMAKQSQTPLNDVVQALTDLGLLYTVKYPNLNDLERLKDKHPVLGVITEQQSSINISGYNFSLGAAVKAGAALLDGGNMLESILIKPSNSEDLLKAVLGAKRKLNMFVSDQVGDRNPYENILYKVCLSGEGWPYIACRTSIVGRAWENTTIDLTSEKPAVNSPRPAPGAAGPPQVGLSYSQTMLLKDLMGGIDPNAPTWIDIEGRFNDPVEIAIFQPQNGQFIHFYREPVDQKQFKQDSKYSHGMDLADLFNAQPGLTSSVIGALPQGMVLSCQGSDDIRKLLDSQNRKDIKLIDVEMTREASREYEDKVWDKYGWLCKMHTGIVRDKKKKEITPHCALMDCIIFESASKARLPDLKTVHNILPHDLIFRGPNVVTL

Turning to `N#CC(=C(N)Sc1ccc(N)cc1)c1ccccc1C(F)(F)F`, the Potency entry in experiment [1], in experiment [2], in experiment [3] and in experiment [4] was “inactive” throughout.

Turning to `COC(=O)c1nccc2c1[nH]c1ccccc12`, the Potency entry in experiment [1], in experiment [2], in experiment [3] and in experiment [4] was “inactive” each time.

Turning to `COc1cc2c(cc1O)C(Cc1ccc(O)cc1)[N+](C)(C)CC2` (stereo not given), the Potency entry in experiment [1], in experiment [2], in experiment [3] and in experiment [4] was “inactive” in each case.

As for `COC(=O)C1(Cc2ccc(O)c(CC3OC3(C)C)c2)OC(=O)C(O)=C1c1ccc(O)cc1` (stereo not given), the Potency entry in experiment [1], in experiment [2], in experiment [3] and in experiment [4] was “inactive” in each case.

For the compound `Nc1ncnc2c1ncn2[C@@H]1O[C@H](COP(=O)(O)OP(=O)(O)OC[C@H]2OC(O)[C@H](O)[C@@H]2O)[C@@H](O)[C@H]1O` (stereo not given in full), the Potency result in experiment [1], in experiment [2], in experiment [3] and in experiment [4] was “inactive” each time.

Consider `O=c1c(-c2ccc(O)cc2)coc2cc(OC3O[C@H](CO)[C@H](O)[C@H](O)[C@H]3O)cc(O)c12` (stereo not given in full), for which the Potency was 19.3 µM (active) in experiment [1], 17.2 µM (active) in experiment [2], 21.7 µM (active) in experiment [3] and 19.3 µM (active) in experiment [4].

In the case of `CCCCC/C=C\C[C@@H]1O[C@H]1C(O)/C=C\C/C=C\CCCC(=O)O` (stereo not given in full), the activity change, negative = inhibition in experiment [1] is 2.65% [at 0.757 µM]; in experiment [4], 17.5% [at 0.757 µM]. Besides, the activity change, negative = reduced viability in experiment [2] is 5.76% [at 0.757 µM]. Also, the activity change, negative = lower viability in experiment [3] is 11% [at 0.757 µM].

As for `COc1c2c(nc3ccccc13)OC(C(C)(O)COC(C)=O)C2` (stereo not given), the Potency entry in experiment [1], in experiment [2], in experiment [3] and in experiment [4] was “inactive” in each case.

With `O=C1/C(=C\c2ccc(O)c(O)c2)Oc2c1ccc(O[C@@H]1O[C@H](CO)[C@@H](O)[C@H](O)[C@H]1O)c2O`, the Potency result in experiment [1], in experiment [2], in experiment [3] and in experiment [4] was “inactive” throughout.

As for `O=c1cc(-c2ccccc2)c2c(O)cc(O)cc2o1`, the Potency entry in experiment [1], in experiment [2], in experiment [3] and in experiment [4] was “inactive” in each case.

In the case of `O=C1C=C(O)c2cccc(O)c2C1=O`, the Potency entry in experiment [1], in experiment [2], in experiment [3] and in experiment [4] was “inactive” in each case.

Turning to `Cc1c(O)c2c(c(C(=O)/C=C/c3ccccc3)c1O)OC(C)(C)C=C2`, the Potency result in experiment [1], in experiment [2], in experiment [3] and in experiment [4] was “inactive” in each case.

Take `COc1cc(C(=O)O)cc(OC)c1OC`: the Potency result in experiment [1], in experiment [2], in experiment [3] and in experiment [4] was “inactive” throughout.

In the case of `CCc1ccc(C=C2SC(=S)NC2=O)cc1`, the Potency result in experiment [1], in experiment [2], in experiment [3] and in experiment [4] was “inactive” each time.

Consider `O=C1C=C(C2OC(CO)C(O)C2O)C(=O)N1` (stereo not given), for which the Potency entry in experiment [1], in experiment [2], in experiment [3] and in experiment [4] was “inactive” each time.

With `COC1=CC(=O)CC(C)C12Oc1cc(OC)cc(OC)c1C2=O` (stereo not given), the Potency entry in experiment [1], in experiment [2], in experiment [3] and in experiment [4] was “inactive” each time.

On to `O=C(O)C1=NC(C(=O)O)CC(C=CN2c3cc(O)c(OC4OC(CO)C(O)C(O)C4O)cc3CC2C(=O)O)=C1` (stereo not given), for which the Potency result in experiment [1], in experiment [2], in experiment [3] and in experiment [4] was “inactive” each time.

As for `CCCCCCCCCCCCCCCCCC(=O)NCC(COP(=O)([O-])OCC[N+](C)(C)C)OCC` (stereo not given), the Potency result in experiment [1], in experiment [2], in experiment [3] and in experiment [4] was “inactive” throughout.

Regarding `CCN1CCN(C(=O)N[C@H](C(=O)N[C@@H]2C(=O)N3C(C(=O)O)=C(CSc4nnnn4C)CS[C@@H]23)c2ccc(O)cc2)C(=O)C1=O`, the Potency entry in experiment [1], in experiment [2], in experiment [3] and in experiment [4] was “inactive” each time.

Turning to `C=CC(O)CCCCC` (stereo not given), the Potency result in experiment [1], in experiment [2], in experiment [3] and in experiment [4] was “inactive” each time.

As to `Cc1cc(O)c2c(c1O)C(=O)C(O)=C(O)C2=O`, the Potency result in experiment [1], in experiment [2], in experiment [3] and in experiment [4] was “inactive” each time.

With `CC(C)COC(=O)c1ccccc1`, the Potency result in experiment [1], in experiment [2], in experiment [3] and in experiment [4] was “inactive” in each case.

With `COc1c(C(O)CC(C)C)ccc2c1C(=O)OCc1cc(C)cc(O)c1O2` (stereo not given), the Potency result in experiment [1], in experiment [2], in experiment [3] and in experiment [4] was “inactive” each time.

Turning to `C[C@@H](O)CCC[C@H](O)/C=C/[C@@H]1[C@@H](C/C=C\CCCC(=O)O)[C@@H](O)C[C@H]1O`, the activity change, negative = inhibition in experiment [1] was -12.1% [at 0.757 µM]; in experiment [4] it was -26.1% [at 0.757 µM]. For the same compound, in experiment [2], the activity change, negative = reduced viability is -24.9% [at 0.757 µM]. For the same compound, the activity change, negative = lower viability in experiment [3] is -64.4% [at 0.757 µM].

As to `COc1ccc(C(=O)OC2CC[C@@]3(C)C4CCC5[C@]6(O)C[C@H](O)[C@@]7(O)C(CN8CC(C)CCC8[C@@]7(C)O)[C@]6(O)C[C@@]53O[C@]24O)cc1OC` (stereo not given in full), the Potency result in experiment [1], in experiment [2], in experiment [3] and in experiment [4] was “inactive” in each case.

As to `CNc1nc(-c2ccc3c(N)n[nH]c3c2)cc(N2C[C@@H](C(=O)NC3CCCCC3)CC[C@@H]2C)n1`, the Potency entry in experiment [1] and in experiment [4] was “inactive” each time. For the same compound, the Potency is 24.3 µM (active) in experiment [2] and 38.5 µM (active) in experiment [3].

For `C[C@@H](O)CCC[C@H](O)/C=C/[C@H]1[C@H](O)CC(=O)[C@@H]1C/C=C\CCCC(=O)O`, the activity change, negative = inhibition was -72.5% [at 5.82 µM] in experiment [1] and -73.7% [at 5.82 µM] in experiment [4]. The activity change, negative = reduced viability in experiment [2] was -134% [at 5.82 µM]. For the same compound, the activity change, negative = lower viability in experiment [3] was -144% [at 5.82 µM].

In the case of `NC(=O)c1ncn([C@@H]2O[C@H](CO)[C@@H](O)[C@@H]2O)c1N`, the Potency result in experiment [1], in experiment [2], in experiment [3] and in experiment [4] was “inactive” each time.

As to `C=C1[C@@H]2C[C@]3(C(CC2=O)[C@]24C5C[C@H]3[C@H]2N(CC)C[C@]5(C)CC[C@@H]4O)[C@@H]1O` (stereo not given in full), the Potency result in experiment [1], in experiment [2], in experiment [3] and in experiment [4] was “inactive” each time.

Consider `O=CN1CCCCC1`, for which the Potency entry in experiment [1], in experiment [2], in experiment [3] and in experiment [4] was “inactive” each time.

Source of the values: PubChem BioAssay (NCATS).
